Where “and” joins values, the source holds several entries; their conditions need not be identical. Equal entries are not always repeated. The whole screen tested about 350,000 compounds, of which about 31,000 (8.9%) were called active. Not shown: some 15% with an inconclusive outcome. Calls follow the shape of the dose curve; as a rule, active = well fitted inhibition curve with a large enough effect; inconclusive = small, poorly fitted or top-dose-only effect; inactive = no such curve, though single readings can be large or run the other way. The entries come from a sample that favours actives as a whole.
Each molecule was assayed against Histone-lysine N-methyltransferase EHMT2 (Homo sapiens) (UniProt Q96KQ7) (assay: qHTS Assay for Inhibitors of Histone Lysine Methyltransferase G9a). Details: G9a H3K9 monomethylation, AlphaScreen, 2 h; series mostly up to 59 µM; activity, negative = inhibition: at the top concentration.
How it was run: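 AlphaScreen read-out: biotin-H3K9 peptide (500 nM) methylation by 20 nM enzyme with 20 uM SAM, 2 h at room temperature after 15 min compound preincubation; anti-monomethyl H3K9 antibody plus donor/acceptor beads, 10 min dark.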
% is scaled to controls: 0 for no effect and ±100 for the full control effect; potency is read from the fitted curve at half-maximal effect.
Also: nearly all actives have a fitted effect of over 75% in size.

Sequence of Histone-lysine N-methyltransferase EHMT2 (Homo sapiens) (Q96KQ7 913-1193 limits assumed): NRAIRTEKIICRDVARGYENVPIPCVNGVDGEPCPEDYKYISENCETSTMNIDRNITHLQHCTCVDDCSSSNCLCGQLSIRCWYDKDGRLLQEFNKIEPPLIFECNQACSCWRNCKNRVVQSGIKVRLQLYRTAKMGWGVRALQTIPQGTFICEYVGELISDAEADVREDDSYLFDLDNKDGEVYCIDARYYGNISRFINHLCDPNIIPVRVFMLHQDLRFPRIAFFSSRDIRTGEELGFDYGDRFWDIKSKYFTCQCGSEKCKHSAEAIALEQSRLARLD

activity, negative = inhibition, inactive:
COc1ccc(NC(=O)CC2SC(N3CCCCC3)=NC2=O)cc1OC (stereo not given) 29.8% [at 12.7 µM]
COc1ccc(CNC(=O)c2ccc3oc(C(C)C)nc3c2)cc1 12% [at 0.501 µM]
O=C(Cc1ccccc1)NNS(=O)(=O)c1ccc([N+](=O)[O-])cc1 -66.7%
Cc1oc(-c2ccccc2F)nc1CS(=O)CC(=O)NCCN1CCCCC1C (stereo not given) -25.9% [at 102 µM]
Cc1nn(-c2ccccc2)c(C)c1C(=O)OCC(=O)NC(=O)NC1CCCCC1 14.9%
COc1ccccc1NC(=O)c1cc(S(=O)(=O)NCCc2ccccc2)ccc1F -2.37%
Cc1ccc(S(=O)(=O)N(CC(=O)Nc2ccc(Cl)cc2Cl)c2ccccc2C)cc1 23.4%
CCOc1ccc(S(=O)(=O)c2cn(Cc3ccccc3)c3ccc(OCC)cc3c2=O)cc1 4.03%
COc1ccc(NC(=O)CSc2nc3ncccc3[nH]2)c(OC)c1 5.44%
CC1CC(C)CN(c2ccc(S(=O)(=O)N3CCOCC3)cc2)C1 (stereo not given) -7.51% [at 12.7 µM]
O=C(CCNC(=O)c1ccc(Cl)cc1)NC1CCCc2ccccc21 (stereo not given) 15.5% [at 2.33 µM]
CCOC(=O)C1=C(C)NC2=C(C(=O)CC(C)(C)C2)C1c1ccsc1 (stereo not given) 1.73% [at 12.7 µM]
O=C1CCCC2=C1C(c1cccs1)CC(=O)N2c1ccc(F)cc1 (stereo not given) -0.558% [at 102 µM]
COC(=O)c1c(NC(=O)c2ccc(Cl)c(Cl)c2)sc2c1CCCC2 -44.1%
COc1ccc(Cn2cc(C(=O)c3ccc(C)cc3)c(=O)c3cc(OC)c(OC)cc32)cc1 -4.14%
O=C(NC1CCCCCC1)c1cccnc1Sc1ccc(Cl)cc1 7.32%
CCOc1cc(/C=C2/C(=N)N3OC(C)=CC3=NC2=O)ccc1OC -30.7% [at 102 µM]
Cc1ccc(S(=O)(=O)N2[C@@H](c3cccc(Cl)c3)C(C(=O)O)=CC[C@H]2c2ccc(Cl)c(Cl)c2)cc1 13.5% [at 2.33 µM]
COc1ccccc1N1CCN(C(=O)c2cc(-c3ccc(Cl)c(Cl)c3)on2)CC1 10.8%
Cc1ccc(NC(=O)CCCNC(=O)c2ccc(Cl)cc2)cc1S(=O)(=O)N1CCCCC1 -49.7% [at 102 µM]
CCOC(=O)C1=C(CCc2ccccc2)NC(=O)NC1c1ccc2ccccc2c1 (stereo not given) -5.48% [at 102 µM]
CCCc1nn2c(=O)cc(COC(=O)c3ccc(NC(=O)COc4ccc(F)cc4)cc3)nc2s1 11.8%
O=c1[nH]c(=O)c2nc3ccccc3nc2[nH]1 -3.42% [at 12.7 µM] and 46.4% [at 12.7 µM]
CCCc1cc(=O)oc2c(C)c(OCC(=O)Nc3ccccn3)ccc12 -3.15% [at 0.0925 µM]
CCOC(=O)c1cnc2c(C)cc(Cl)cc2c1NCCc1ccc(OC)c(OC)c1 0.754%
CCC(=O)N1CCc2cc(Br)cc(S(=O)(=O)CCC(=O)NCCc3ccc(OC)c(OC)c3)c21 8.33%
COc1cccc(-n2ccn(CC(=O)NCc3ccc(C)cc3)c(=O)c2=O)c1 0.48%
CCCCC[C@H]1CN(C2CCCCC2)C(=O)[C@@H]1CC(=O)NCc1ccc(OC)cc1 -11.2% [at 102 µM]
COC(=O)c1cc(Oc2ccc(S(=O)(=O)N3CCOCC3)cc2[N+](=O)[O-])cc(C(=O)OC)c1 19.1% [at 12.7 µM]
CC(=O)Nc1ccc(S(=O)(=O)NNC(=O)CCc2ccccc2)cc1 -29% [at 12.7 µM]
COc1ccc(CC(=O)Nc2nc(-c3ccc(F)c(F)c3)cs2)cc1OC -13.8% [at 102 µM]
COc1cc(C2c3c(oc4ccccc4c3=O)C(=O)N2c2nc(C)c(C)s2)ccc1O (stereo not given) 2.3%
C=CCn1c(SCC(=O)NC)nnc1C12CC3CC(CC(C3)C1)C2 5.32% [at 102 µM]
Cc1ccc(C)c(NC(=O)c2ccc3nccnc3c2)c1 1.62% [at 102 µM]
Cc1ccc2c(c1)N(C(=O)CCC(=O)NCc1ccccc1F)CC(C)O2 (stereo not given) -28.8%
O=C(c1cc(-c2ccc(Cl)cc2)on1)N1CCN(c2ccccc2)CC1 -4.11%
Cc1ccc(C2CC2C(=O)NN)cc1 (stereo not given) 8.33% [at 102 µM]
O=C(NC1CCCC1)C(=O)c1c[nH]c2ccccc12 47.4% [at 102 µM]
COc1cccc(CNC(=O)C2CCN(S(=O)(=O)c3ccc4c(ccn4C)c3)CC2)c1 9.97%
CCOC(=O)c1c(C)[nH]c(C)c1S(=O)(=O)N1CCCC(C(=O)NCc2ccccc2Cl)C1 (stereo not given) -29.4%

Potency, active:
COC(=O)CCc1sc(Nc2ccc(Br)cc2)nc1-c1ccc(OC)cc1 35.5 µM
CN1CCN(c2oc(-c3ccc(COc4ccc(Cl)cc4)o3)nc2C#N)CC1 11.2 µM
COc1ccc(Br)cc1/C=N/Nc1ccc(Cl)c(C(=O)O)c1 14.1 µM
C/C(=C\C(=O)c1ccccc1)Nc1cccc(O)c1 50.1 µM
COc1ccc(C(=O)NC(=O)CSc2nnc(-c3ccco3)n2-c2ccccc2)cc1 89.1 µM
CC1(C(=O)NCCc2c[nH]c3ccccc23)C=CC2(CCCCC2)N1C(=O)c1ccccc1 (stereo not given) 79.4 µM
O=S(=O)(c1ccc2nc(NCc3ccccc3Cl)ccc2c1)N1CCCCC1 7.94 µM
O=C(/C=C\NCC(=O)c1ccccc1)c1ccccc1 6.31 µM
Cc1ccc(Cl)cc1N1CCN(C(=O)c2cccc3c(=O)c(C)c(-c4ccccc4)oc23)CC1 7.94 µM
CCN(CC)c1ccc(NC(=O)Cn2nc3c(cc2=O)CCCC3)c(C)c1 11.2 µM

Reference: PubChem BioAssay AID504332 (National Center for Advancing Translational Sciences (NCATS), 2011)
